# Screens from PubChem.
# KKLEB cytotox = counter-screen for CF NF-kB inhibitors: cytotoxicity | activity change (cytotoxicity), % at 5 µM | AID 602141 | actives 0.36% (n = 360,000) | KKLEB CF airway cells viability, ATPlite luminescence, overnight; hits give low values; cells stimulated with P. aeruginosa culture filtrate;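 active = corrected activity change at or below -50% at 5 µM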
# LMP1 NFkB inh = reduces LMP1-driven NF-kappaB luciferase signal | LMP1-induced NF-kappaB luciferase reporter cells, luminescence | inhibition, % at 12.5 µM | actives 0.69% (n = 350,000) | AID 504558; in the data active = inhibition above about 41%;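 note: 0% = neutral control wells and 100% = reference inhibitor control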
# HIF-2a block = HIF-2a inhibition. actives 0.72% (n = 360,000). inhibition, % at 18.8 µM. 786-0 RCC cells HIF-2a reporter, luciferase luminescence, overnight;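 active = inhibition of the luminescence signal of 40% or more relative to plate controls, in a single-dose primary screen at 18.75 µM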
# CF NFkB inh = blocks PAF-induced NF-kB reporter in cystic fibrosis cells; KKLEB NF-kB-GFP reporter, GFP fluorescence overnight; inhibition, % at 5 µM; actives 0.86% (n = 360,000);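 active = at least 50% inhibition at 5 µM, scaled per plate between neutral and stimulator controls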;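 note: PAF is a Pseudomonas aeruginosa culture filtrate used as stimulus; plate controls were PAF-stimulated DMSO wells for no effect and unstimulated DMSO wells for full effect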
# MITF TRPM1 inh = inhibitors of MITF-driven TRPM1 promoter in melanoma cells; SK-MEL-5 TRPM1 promoter luciferase, 24 h; inhibition, % at 12.5 µM; actives 0.83% (n = 330,000); AID 488899;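 active = mean inhibition across replicates of 60% or more, whatever share of single replicates reaches that level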
# Peg3 promoter = inhibitors of Peg3 promoter. actives 1.7% (n = 360,000). HeLa PEG-Prom luciferase reporter, luminescence, overnight. inhibition, % at 20 µM;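 active = inhibition of at least 50% at 20 µM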
# Active calls of the source: *; x = no result given. Compounds with a hit are over-represented: about 3% of the library has one in this group of screens.
SMILES,KKLEB cytotox,LMP1 NFkB inh,HIF-2a block,CF NFkB inh,MITF TRPM1 inh,Peg3 promoter
CC1C(=O)N(Cc2cn(Cc3ccco3)nn2)CCS(=O)(=O)N1Cc1ccc(-c2ccc(Cl)cc2)cc1 (configuration not stated),8,2,-1,9,x,21
CCOC(=O)c1ccc(Nc2sc(C(=O)c3cccc([N+](=O)[O-])c3)c(N)c2C#N)cc1,-8,10,4,-5,21,52*
CCOC(=O)CNC(=O)C(CC(N)=O)NC(=O)OC(C)(C)C (configuration not stated),8,x,6,-18,x,14
Cc1ccc(NC2=C(N3CCCCC3)C(=O)c3ccccc3C2=O)cc1,-2,-2,-154,-2,32,3
CC(=O)Nc1cc(-c2ccc(N3CCN(C)CC3)cc2)cn2c(-c3ccc(F)c(Cl)c3)cnc12,-15,x,-10,3,x,75*
O=C(Nc1cc(S(=O)(=O)N2CCOCC2)ccc1N1CCOCC1)c1ccccc1[N+](=O)[O-],2,2,12,-17,-5,5
Cc1cc(C)nc(N/C(=N\S(=O)(=O)Cc2ccccc2)Nc2ccccc2Br)n1,-3,55*,24,17,-5,23
O=C(NC1CCCC1)C1C(c2ccc(C(F)(F)F)cc2)=Nc2ccccc2N1C(=O)c1cc2ccccc2[nH]1 (configuration not stated),x,x,-121,x,x,x
COc1ccc2ccccc2c1-c1sc(Nc2ccccc2)n[n+]1-c1ccc(F)cc1,-14,2,-6,17,5,87*
Cc1ccc(O)c(Cc2cc(C)cc(Cc3cc(C)ccc3O)c2O)c1,6,9,17,21,x,56*
COc1ccc(NCc2nnc(SCC(=O)Nc3nc(-c4ccccc4)cs3)n2-c2ccccc2)cc1,-12,-73,11,-6,14,83*
CO[C@@H]1CN(C)C(=O)c2cc(NC(=O)NC3CCCCC3)ccc2OC[C@@H](C)N(CC2CCOCC2)C[C@@H]1C,x,x,6,x,x,x
O=C(Nc1ccc2c(c1)OCCO2)C1c2ccccc2OCC(=O)N1Cc1ccccc1 (configuration not stated),x,x,-1,x,x,x
COc1ccc(CNC(=O)c2ccccc2NC(=O)C2=C(C)OCCS2)cc1,0,0,12,-8,x,1
O=C(NCC(=O)N1CCN(S(=O)(=O)c2ccccc2C(F)(F)F)CC1)c1sc2ccccc2c1Cl,-55*,-1,5,48,8,11
C=CCN1c2ccccc2[C@]23C[C@@H](C(=O)OC)N(C(=O)c4cccs4)C2=NC(C(=O)OC)=C(C(=O)OC)[C@H]13,-20,11,16,47,-6,75*
CC(C)(C)N1C(=O)c2ccccc2NC(=O)C1C(=O)NCc1ccco1 (configuration not stated),x,x,3,x,x,x
CCN(CC)C(=O)[C@H]1C[C@H](CC(=O)NCc2cccc(C(F)(F)F)c2)C(=O)N2CCc3c([nH]c4cc(-c5ccco5)ccc34)[C@]12C,5,12,-27,36,30,85*
S=C(Nc1ccc(Br)cc1Cl)N1CCCC1,3,-20,-241,7,-85,-165
CCCS(=O)(=O)NC(=O)C1(C)CCCN(C(=O)c2ccc(F)cc2Cl)C1 (configuration not stated),1,x,14,-3,x,-4
CCCS(=O)(=O)NC(=O)C1(C)CCN(C(=O)c2ccc(OC)cc2OC)C1 (configuration not stated),5,x,6,-8,x,2
CS(=O)(=O)N(CCC#N)Cc1ccc(/C=C2\C(=O)Nc3ccccc32)o1,-6,19,18,50*,-8,16
C[C@@H]1CN([C@@H](C)CO)C(=O)CCCn2nncc2CO[C@H]1CN(C)C(=O)c1ccc(N2CCN(C)CC2)cc1,7,7,6,-46,x,-10
CCN(CC)c1ccc2nc3ccccc3[n+](CC)c2c1,13,1,17,-5,67*,57*
COc1ccc(CCN2C(=O)c3[nH]nc(-c4ccccc4O)c3C2c2cccc(Cl)c2)cc1 (configuration not stated),-7,-2,27,28,33,98*
SMILES,KKLEB cytotox,LMP1 NFkB inh,HIF-2a block,CF NFkB inh,MITF TRPM1 inh,Peg3 promoter
c1ccc([C@H]2CNCCN2CCc2cccc3ccccc23)cc1,-14,10,1,32,3,86*
Cc1ccccc1S(=O)(=O)N1C(c2ccc(Cl)cc2)CC=C(C(=O)O)C1c1cccc(Cl)c1 (configuration not stated),x,x,12,x,x,x
O=C(Oc1c(Cl)cc(Cl)c2cccnc12)c1ccco1,8,38,-12,0,24,56*
Nc1ccn([C@@H]2O[C@H](CO)[C@@H](O)[C@H]2O)c(=O)n1,2,4,5,6,-10,8
CCC(C)NCCOc1ccc(C(C)(C)c2ccccc2)cc1 (configuration not stated),-20,-25,8,33,5,81*
COC(=O)c1[nH]c2c(c1C)C(=O)CC(c1ccccc1)C2 (configuration not stated),-29,11,6,42,27,15
O=C1C=C(c2ccccc2)C[C@@H](c2ccc3c(c2)OCO3)C1,-18,4,-23,18,2,-10
O=C(O)c1cc2cc(F)ccc2[nH]1,16,85*,7,17,21,-5
COc1ccc(/C=C2\SC(=S)N(CCC(=O)N3CCCCC3CCO)C2=O)cc1 (configuration not stated),5,1,58*,6,-3,-4
CC(C)(C)OC(=O)NCCc1nnc(SCc2ccccc2Cl)o1,0,2,-32,0,2,22
COc1ccc(OC)c(S(=O)(=O)N2c3ccccc3CC2C)c1 (configuration not stated),2,-16,11,-16,-3,56*
CC(C)C[C@@H](CN1CCC[C@@H]1CN1C(=S)NC[C@@H]1Cc1ccc(O)cc1)N1C[C@H](Cc2ccc(O)cc2)N(CC2CCCCCC2)C1=S,-2,x,-31,29,x,80*
CCOC(=O)c1sc2nc(C)nc(NCc3ccccc3)c2c1C,10,52*,-79,-37,-26,-15
Nn1c(SCC(=O)NC2CCCC2)nnc1C(F)(F)F,20,-4,13,-12,x,-2
CS(=O)(=O)c1ccc(C(=O)Nc2ccc(N3CCOCC3)cc2)c(Cl)c1,-1,-4,3,-6,3,1
COc1cc(OC)cc(C2=Cc3ccccc3C(CC(C)=O)N2c2ccc(C#CCCO)cc2)c1 (configuration not stated),x,x,-2,x,x,x
Nc1cc(=O)[nH]c(SCC(=O)N2N=C(c3ccc(Cl)cc3)CC2c2ccco2)n1 (configuration not stated),6,-8,-37,5,-9,-25
NS(=O)(=O)c1ccc(N2CCN(C(=O)c3ccco3)CC2)nc1,-3,0,7,14,-7,51*
C(=C\c1ccccc1)/C=N/N1CCN(c2ccccn2)CC1,-3,85*,-200,-3,-82,-232
